# Sm TGR inh = qHTS Assay for the Inhibitors of Schistosoma Mansoni Peroxiredoxins; Schistosoma mansoni thioredoxin glutathione reductase (TGR), Q962Y6; purified TGR, DTNB reduction, TNB absorbance 405 nm; Potency, µM (doses to about 114 µM), without a hit: at the top dose activity change, negative = inhibition, actives largely listed as inhibitors; 360,000 tested, 3% active; AID 485364, 2010; note: % is set by controls: 0 for no effect and ±100 for the full control effect; nearly all actives have a fitted effect of over 60% in size
#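 Kinetic colorimetric format: TGR-catalysed, NADPH-driven DTNB reduction monitored via TNB absorbance. Enzyme dispensed at 20 nM; compound exposure 15 min at room temperature before reaction start.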
# Giardia FBPA inh-1 = qHTS Assay for Inhibitors of Fructose-1,6-bisphosphate Aldolase from Giardia Lamblia; purified Giardia FBPA; 290,000 tested, 0.71% active; A8B2U2; AID 2451, 2010; Potency, µM (series often up to 59.6 µM), for the others: at the highest dose activity, negative = inhibition, hits mostly inhibitors; note: % is set by controls: 0 for no effect and ±100 for the full control effect; nearly all actives have a fitted effect of over 55% in size
# Target sequence (A8B2U2 whole entry, looked up): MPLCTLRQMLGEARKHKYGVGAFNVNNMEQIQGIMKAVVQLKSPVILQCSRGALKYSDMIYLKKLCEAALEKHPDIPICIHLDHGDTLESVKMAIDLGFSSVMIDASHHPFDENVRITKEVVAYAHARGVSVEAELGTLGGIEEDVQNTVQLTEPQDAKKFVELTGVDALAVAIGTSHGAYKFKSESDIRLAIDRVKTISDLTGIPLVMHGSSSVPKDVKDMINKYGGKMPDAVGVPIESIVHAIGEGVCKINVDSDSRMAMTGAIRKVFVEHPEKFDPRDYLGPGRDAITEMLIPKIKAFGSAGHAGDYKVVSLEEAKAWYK
#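 Giardia FBPA (40 nM reagent) was preincubated 10 min at RT with compound (up to 57.5 uM final), then substrate plus GAPDH/TPI/NAD/arsenate coupling system with diaphorase/resazurin was added; resorufin fluorescence (525/598 nm) was read after 20 min.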
# TbPYK inhibitor = qHTS of Trypanosoma Brucei Inhibitors; Potency, µM (doses to about 76.8 µM), inactives show at the highest dose activity, negative = inhibition, usual class: inhibitors; pyruvate kinase (Trypanosoma brucei), Q57TT1; AID 624173, 2012; 410,000 tested, 0.12% active; TbPYK enzyme, Kinase-Glo Plus ATP luminescence, 45 min; note: % is set by controls: 0 for no effect and ±100 for the full control effect; nearly all actives have a fitted effect of over 50% in size
#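 Screened from lowest to highest concentration, compounds were pinned into TbPYK/substrate mixtures, and ADP (130 uM final) was added. Plates sat at room temperature for 45 min prior to Kinase-Glo Plus detection by luminescence.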
# NS1 inh = qHTS Assay for Inhibitors of Influenza NS1 Protein Function. Potency, µM (highest dose often 46.1 µM), for the others: at the highest dose activity, positive = more growth. 270,000 tested, 0.4% active. AID 2326, 2010; calls by dose curve; note: actives are rising curves; nearly all actives have a fitted effect of over 50% in size
#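 Recovery from NS1-induced slow growth read by OD600 in budding yeast switched to galactose assay medium (pH 6.0, -URA) at 1:100 dilution. Compound 23 nl per well; the matching strain lacking NS1 serves as control.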
# LmPK inhibitor = qHTS Assay for Inhibitors of Leishmania Mexicana Pyruvate Kinase (LmPK); purified LmPK, Kinase-Glo ATP luminescence, 1 h; Q27686; 290,000 tested, 0.37% active; Potency, µM (series often up to 57.5 µM), for the others: at the highest dose activity change, negative = inhibition, usual class: inhibitors; note: % is set by controls: 0 for no effect and ±100 for the full control effect
#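 0.1 nM LmPK, 0.5 mM PEP, 0.1 mM ADP; 50 mM imidazole pH 7.2, 7 mM MgCl2, 50 mM KCl; 1 h RT. Kinase-Glo luminescence readout, normalized to no-enzyme (full inhibition) and uninhibited wells.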
# RE007 growth inh = qHTS Assay for Inhibitors of the HIV-1 protein Vpr | 360,000 tested, 0.21% active | Potency, µM (titrated, usually from 92.2 µM), for inactives: top-dose activity change, negative = less growth, actives largely listed as inhibitors | AID 651644, 2012 | S. pombe RE007 Vpr strain, BacTiter-Glo ATP luminescence, 24 h; active = well fitted falling curve with a large enough effect; inconclusive = small, poorly fitted or top-dose-only effect; inactive = no such curve, though single readings can be large or run the other way; note: % is set by controls: 0 for no effect and ±100 for the full control effect; nearly all actives have a fitted effect of over 50% in size
#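 Fission yeast RE007 carrying one integrated HIV-1 vpr copy, seeded at OD 0.01 in PMG+AL medium with 23 nL pinned compound. Grown 24 h at 30 degrees; viability read by BacTiter-Glo luminescence after 5 min.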
# Giardia growth = qHTS Assay for Inhibitors of Fructose-1,6-bisphosphate Aldolase from Giardia Lamblia: Giardia lamblia growth inhibition; shares compounds with Giardia FBPA inh-1; Giardia lamblia trophozoite growth inhibition; Potency, µM (titrated, usually from 57.5 µM), without a hit: top-dose activity change, negative = inhibition, hits mostly inhibitors; 1,500 tested, 5% active;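 note: trophozoites exposed to compound for 48 h at 37 °C; % is set by controls: 0 for no effect and ±100 for the full control effect; nearly all actives have a fitted effect of over 70% in size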
# Mammal cell tox = qHTS Assay for Inhibitors of Fructose-1,6-bisphosphate Aldolase from Giardia Lamblia: Mammalian cellular toxicity. shares compounds with Giardia FBPA inh-1. mammalian cell viability counter-screen, qHTS. Potency, µM (series often up to 57.5 µM), for inactives: at the top dose viability change, negative = toxicity, actives largely listed as inhibitors. 1,500 tested, 4% active;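 note: Chinese hamster ovary cells used as mammalian cytotoxicity surrogate; viability measured as cellular ATP by luminescence; compound exposure lasted 48 h before reading; % is set by controls: 0 for no effect and ±100 for the full control effect; nearly all actives have a fitted effect of over 60% in size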
# Giardia FBPA inh-2 = qHTS Assay for Inhibitors of Fructose-1,6-bisphosphate Aldolase from Giardia Lamblia: Primary screen confirmation; shares compounds with Giardia FBPA inh-1; 1,500 tested, 5% active; AID 2787, 2010; Potency, µM (doses to about 57.5 µM), inactives show at the top dose activity change, negative = inhibition, most hits filed as inhibitors; purified Giardia aldolase enzyme activity, qHTS; note: % is set by controls: 0 for no effect and ±100 for the full control effect; nearly all actives have a fitted effect of over 45% in size
# Rabbit FBPA inh = qHTS Assay for Inhibitors of Fructose-1,6-bisphosphate Aldolase from Giardia Lamblia: Rabbit FBPA Selectivity; shares compounds with Giardia FBPA inh-1; Rabbit muscle FBPA enzyme inhibition, selectivity counter-screen; Potency, µM (titrated, usually from 57.5 µM), for inactives: top-dose activity, negative = inhibition, most hits filed as inhibitors; 1,500 tested, 4% active; note: % is set by controls: 0 for no effect and ±100 for the full control effect; nearly all actives have a fitted effect of over 60% in size
# GAPDH coupling = qHTS Assay for Inhibitors of Fructose-1,6-bisphosphate Aldolase from Giardia Lamblia: Coupling assay counterscreen confirmation | 1,500 tested, 6% active | GAPDH coupling enzyme counterscreen, biochemical, qHTS | shares compounds with Giardia FBPA inh-1 | Potency, µM (top dose mostly 57.5 µM), for the others: top-dose activity change, negative = inhibition, hits mostly inhibitors; note: % is set by controls: 0 for no effect and ±100 for the full control effect; nearly all actives have a fitted effect of over 55% in size
# * hit, by the source's call; u = inconclusive; x = no result given; [ ] = another dose, or the depositor's remark. This is a sample that favours compounds with a hit; in the whole collection about 3.5% have one here. Unless noted, calls come from the whole dose curve; as a rule, active = well fitted curve in the direction sought with a large enough effect; inconclusive = small, poorly fitted or top-dose-only effect, or another doubt; inactive = no such curve, though single readings can be large; an effect the other way counts as inactive or inconclusive. Potency is the fitted concentration of half-maximal effect.
SMILES,Sm TGR inh,Giardia FBPA inh-1,TbPYK inhibitor,NS1 inh,LmPK inhibitor,RE007 growth inh,Giardia growth,Mammal cell tox,Giardia FBPA inh-2,Rabbit FBPA inh,GAPDH coupling
COCC(=O)Nc1nc2ccccc2s1,2%,9%,-1%,-3%,-9%,1%,x,x,x,x,x
O=C1NC(=O)N(Cc2ccccc2)C(=O)/C1=C/N1CCCc2ccccc21,u,u,-9%,12%,-1%,7%,x,x,x,x,x
Cc1ccc(C2=NN(S(C)(=O)=O)C(c3cccs3)C2)cc1 (stereo not drawn),-21%,4%,-9%,1%,-24%,-28%,x,x,x,x,x
COc1ccc(CCNC(=O)NCc2noc3ccccc23)c(OC)c1,u,x,-2%,x,x,x,x,x,x,x,x
COc1cccc(CN2CCN(Cc3cc(OC)c(OC)cc3OC)CC2)c1,0%,14µM*,2%,2%,-8%,-5%,-25%,4%,-5%,5%,5%
S=c1[nH]nc(-c2ccccn2)n1/N=C/c1ccco1,-1%,20µM*,-34%,11%,13%,12%,7%[10.4 µM],15%,4%,16%,5%
NC(=S)Nc1nc2ccccc2s1,-2%,5.6µM*,-7%,x,1%,-29%,-6%[38.3 µM],u,6%,10%,-13%
Cc1ccccc1N1CCN(C(=O)c2ccccc2NC(=O)/C=C\C(=O)O)CC1,u,9%,-51%,-4%,-5%,-12%,x,x,x,x,x
COc1ccc(CN2CCN(Cc3ccccc3F)CC2)cc1,8%,16µM*,8%,0%,-5%,-17%,16%,-3%,-1%,9%,1%
CCN1CCN(c2nnc(-n3cccc3C(=O)NCc3ccccc3OC)s2)CC1,6%,x,0%[15.4 µM],x,x,x,x,x,x,x,x
COc1cc(CN2CCC(C(=O)NCC(C)(C)CN(C)C)CC2)ccc1OCc1ccccc1,4%,22µM*,12%,-13%,-7%,-10%,u,-20%,9%,6%,11%

# Bioassay records: PubChem BioAssay, National Center for Advancing Translational Sciences (NCATS)
